# According to the supplement of paper PMC10338343:
# ± gives the standard deviation.
# Assays:
# [1] = test system: MILI (PIWIL2) piRISC loaded with L1MC piRNA (26 nt); test: pre-steady-state target cleavage rate (min^-1); guide: L1MC piRNA 5'p-UAACUAAAUACUAUGCAAGCUGUAGG; higher = faster piRNA-guided slicing of the target
# Method in brief: (§1)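 Sequencing of uncleaved targets, normalised to depth and to weakly complementary targets, was the readout of this Cleave-'n-Seq assay. A transcribed, DNA-blocked target RNA library (0.1 nM) was mixed with 1 nM active affinity-purified piRISC carrying one synthetic guide, with or without 500 nM GTSF1 partner protein, in HEPES–potassium acetate buffer at 33 °C for 0–8 or 0–960 min. Three trials were pooled, k3 was capped at 0.0001 min^-1, and a burst-and-steady-state fit gave the pre-steady-state cleavage rate.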
# [2] = test system: EfPiwi piRISC loaded with L1MC piRNA (26 nt); test: pre-steady-state target cleavage rate (min^-1); auxiliary factor: 500 nM Ephydatia muelleri Gtsf1; guide: L1MC piRNA 5'p-UAACUAAAUACUAUGCAAGCUGUAGG; MIWI and MILI are mouse PIWI proteins and EfPiwi is from a freshwater sponge; tags in brackets are library labels; higher = faster piRNA-guided slicing of the target
# Method in brief: as §1
# [3] = auxiliary factor: 500 nM mouse GTSF1
# [4] = auxiliary factor: none (no GTSF1)
Sequence,"pre-steady-state target cleavage rate [1, 3]","pre-steady-state target cleavage rate [1, 4]",pre-steady-state target cleavage rate [2]
UCCUGGAUGUGCUUGUAUAGUAUUUAGUUA,0.142 ± 0.017,0.0136 ± 0.004,0.0218 ± 0.0071
UCCUGCUACAGCUUGCAUAGUAUUAUAGUUA,0.189 ± 0.021,0.00585 ± 0.0024,0.0103 ± 0.0037
UCCUCCUACAGCUUGCAUAGUAAUUAGUUA,0.275 ± 0.022,0.00666 ± 0.0023,0.0117 ± 0.0045
UCCUGGAACUGCAUGCAUAGUAUUUAGUUA,0.224 ± 0.013,0.00585 ± 0.0025,0.0126 ± 0.0039
UCCUGCUACAGGUUGCAUAGUAUAUAGUUA,0.305 ± 0.036,0.00597 ± 0.0027,0.005 ± 0.0032
UCCUGGUACAGGUUGCAUAGUAUUUAGUUA,0.217 ± 0.022,0.0148 ± 0.004,0.0211 ± 0.0053
UCCUGGUAGAGCUUGCAAAGUAUUUAGUUA,0.109 ± 0.0077,0.00935 ± 0.0029,0.0322 ± 0.0099
UCCUGGAUGAGCUUGCCUAGUAUUUAGUUA,0.194 ± 0.014,0.00475 ± 0.0027,0.00623 ± 0.0037
UCCUCCUACAGCUUGCAUAGUAUUUUCUAA,0.143 ± 0.028,0.00357 ± 0.0031,0.00565 ± 0.0036
UCCUGGAACAGCUUGCAUAGUAGUUAGUUA,0.138 ± 0.018,0.00378 ± 0.0026,0.00926 ± 0.0027
UCCUGGAUCAGCUUGUCAUAGUAUUUAGUUA,0.21 ± 0.019,0.00334 ± 0.0027,0.0196 ± 0.0046
